PubChem BioAssay (EPA / NIEHS)
Calls of active or inactive are those of the source. How the source made its calls: active means hit-call score of the fitted dose curve at least 0.9, where 1 is the maximum; inactive means score below 0.9.

Legend:
[1] = read-out: catalase (CAT), CAT (gene 847); test: LTEA_HepaRG_CAT: Life Technologies and Expression Analysis (LTEA) Assay for catalase (CAT) using HepaRG (AID 2283452); settings: mRNA level, 48 h; actives raise or lower the signal;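 on AC50: TaqMan qRT-PCR signal normalized to ACTB GAPDH and POLR2A housekeeping genes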
Procedure, shortened: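 Differentiated HepaRG cells in serum-free induction medium were dosed 48 h in duplicate, eight half-log concentrations from 100 uM in 0.5% DMSO. Transcript measured by TaqMan qRT-PCR, normalised to ACTB/GAPDH/POLR2A, fitted bidirectionally against DMSO.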

[2] = read-out: flavin-containing dimethylaniline monooxygenases 3 (FMO3), FMO3 (gene 2328); test: LTEA_HepaRG_FMO3: Life Technologies and Expression Analysis (LTEA) Assay for flavin-containing dimethylaniline monooxygenases 3 (FMO3) using HepaRG (AID 2283453); settings: mRNA level, 48 h; actives raise or lower the signal;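 on AC50: FMO3 transcript by TaqMan qRT-PCR normalized to ACTB GAPDH and POLR2A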
Procedure, shortened: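 Eight-point concentration-response in serum-free HepaRG cultures (top 100 uM, 0.5% DMSO, 48 h). Read-out: FMO3 mRNA level normalized to three endogenous control genes, fitted bidirectionally versus vehicle.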

[3] = read-out: Cytochrome P450 (CYP1A1), CYP1A1 (gene 1543); test: LTEA_HepaRG_CYP1A1: Life Technologies and Expression Analysis (LTEA) Assay for Cytochrome P450 (CYP1A1) using HepaRG (AID 2283454); settings: mRNA level, 48 h; actives raise or lower the signal
Procedure, shortened: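 Induction of CYP1A1 mRNA in a human hepatic cell line was measured 48 h after dosing, with 1 mM phenobarbital as induction positive control and 0.5% DMSO vehicle as baseline for bidirectional curve fitting.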

[4] = read-out: CFLAR gene, CFLAR (gene 8837); test: LTEA_HepaRG_CFLAR: Life Technologies and Expression Analysis (LTEA) Assay for CFLAR gene using HepaRG (AID 2283455); settings: mRNA level, 48 h; actives raise or lower the signal
Procedure, shortened: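 Gain- or loss-of-signal changes in CFLAR transcript were fitted bidirectionally relative to 0.5% DMSO. Cells (HepaRG, duplicate wells) were dosed for 48 h across eight half-log concentrations topping at 100 uM; quantitation by TaqMan qRT-PCR.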

[5] = read-out: Forkhead box O1 (FOXO1), FOXO1 (gene 2308); test: LTEA_HepaRG_FOXO1: Life Technologies and Expression Analysis (LTEA) Assay for Forkhead box O1 (FOXO1) using HepaRG (AID 2283456); settings: mRNA level, 48 h; actives raise or lower the signal
Procedure, shortened: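 Using one lot of HepaRG hepatic cells kept in 0.5% DMSO, the team applied test chemicals in duplicate, half-log dilutions from 100 uM, for 48 h. Expression, normalised to ACTB/GAPDH/POLR2A, was compared with vehicle in either direction.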

[6] = read-out: growth arrest and DNA damage 45 (GADD45A), GADD45A (gene 1647); test: LTEA_HepaRG_GADD45A: Life Technologies and Expression Analysis (LTEA) Assay for growth arrest and DNA damage 45 (GADD45A) using HepaRG (AID 2283458); settings: mRNA level, 48 h; actives raise or lower the signal
Procedure, shortened: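 HepaRG, 48 h exposure, 8 conc. (top 100 uM, half-log steps), 0.5% DMSO vehicle, duplicates. Read-out: qRT-PCR mRNA level, housekeeping-normalized (ACTB/GAPDH/POLR2A). Curves fit bidirectionally vs DMSO baseline.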

[7] = read-out: Forkhead box O3 (FOXO3), FOXO3 (gene 2309); test: LTEA_HepaRG_FOXO3: Life Technologies and Expression Analysis (LTEA) Assay for Forkhead box O3 (FOXO3) using HepaRG (AID 2283459); settings: mRNA level, 48 h; actives raise or lower the signal
Procedure, shortened: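 Gene-expression endpoint: FOXO3 transcript level by qRT-PCR in HepaRG cultures treated 48 h with chemicals up to 100 uM (half-log, 0.5% DMSO vehicle).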

[8] = read-out: ABC Transporter (ABCB1), ABCB1 (gene 5243); test: LTEA_HepaRG_ABCB1: Life Technologies and Expression Analysis (LTEA) Assay for ABC Transporter (ABCB1) using HepaRG (AID 2283460); settings: mRNA level, 48 h; actives raise or lower the signal
Procedure, shortened: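 Human liver HepaRG line treated 48 h with up to 100 uM compound (eight half-log points, 0.5% DMSO); ABCB1 mRNA change fitted bidirectionally against DMSO controls.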

[9] = read-out: growth arrest and DNA damage 45 (GADD45B), GADD45B (gene 4616); test: LTEA_HepaRG_GADD45B: Life Technologies and Expression Analysis (LTEA) Assay for growth arrest and DNA damage 45 (GADD45B) using HepaRG (AID 2283461); settings: mRNA level, 48 h; actives raise or lower the signal
Procedure, shortened: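 Values are bidirectional concentration-response fits against 0.5% DMSO controls. Underlying data: qRT-PCR mRNA levels in human HepaRG liver cells treated 48 h in serum-free induction medium, eight concentrations topping at 100 uM.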

[10] = read-out: ABC Transporter (ABCC3), ABCC3 (gene 8714); test: LTEA_HepaRG_ABCC3: Life Technologies and Expression Analysis (LTEA) Assay for ABC Transporter (ABCC3) using HepaRG (AID 2283462); settings: mRNA level, 48 h; actives raise or lower the signal
Procedure, shortened: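 Differentiated HepaRG liver cells receive test chemicals at eight concentrations (max 100 uM) for 48 h. Expression of ABCC3 is quantified by qRT-PCR against ACTB, GAPDH and POLR2A, and activity is fitted in both directions against the DMSO control.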

[11] = read-out: ABC Transporter (ABCB11), ABCB11 (gene 8647); test: LTEA_HepaRG_ABCB11: Life Technologies and Expression Analysis (LTEA) Assay for ABC Transporter (ABCB11) using HepaRG (AID 2283463); settings: mRNA level, 48 h; actives raise or lower the signal
Procedure, shortened: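 Using HepaRG cultures held in 0.5% DMSO, chemicals were tested at half-log dilutions from 100 uM for 48 h. Induction or suppression of ABCB11 mRNA, normalized to ACTB, GAPDH and POLR2A, was fitted bidirectionally against vehicle.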

[12] = read-out: ABC Transporter (ABCC2), ABCC2 (gene 1244); test: LTEA_HepaRG_ABCC2: Life Technologies and Expression Analysis (LTEA) Assay for ABC Transporter (ABCC2) using HepaRG (AID 2283464); settings: mRNA level, 48 h; actives raise or lower the signal
Procedure, shortened: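 Gene expression of ABCC2 was determined by qRT-PCR in HepaRG cells exposed 48 h to chemicals (highest 100 uM, half-log dilutions). Activity was fitted in both directions relative to 0.5% DMSO vehicle.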

[13] = read-out: Broad substrate specificity ATP-binding cassette transporter ABCG2 (Homo sapiens) (UniProt Q9UNQ0); test: LTEA_HepaRG_ABCG2: Life Technologies and Expression Analysis (LTEA) Assay for ABC Transporter (ABCG2) using HepaRG (AID 2283465); settings: mRNA level, 48 h; actives raise or lower the signal
Procedure, shortened: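 Gene expression of ABCG2 in HepaRG liver cells is quantified by qRT-PCR following 48 h exposure across an eight-point series topping at 100 uM. Values come from bidirectional fitting relative to DMSO vehicle.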

[14] = read-out: ATP-citrate lyase (ACLY), ACLY (gene 47); test: LTEA_HepaRG_ACLY: Life Technologies and Expression Analysis (LTEA) Assay for ATP-citrate lyase (ACLY) using HepaRG (AID 2283466); settings: mRNA level, 48 h; actives raise or lower the signal
Procedure, shortened: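 ACLY expression changes in human HepaRG liver cells are quantified by qRT-PCR after 48 h exposure to test chemicals (maximum 100 uM, half-log steps). Values are fitted in both directions relative to 0.5% DMSO vehicle.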

[15] = read-out: Peroxisomal acyl-coenzyme A oxidase 1 (ACOX1) gene, ACOX1 (gene 51); test: LTEA_HepaRG_ACOX1: Life Technologies and Expression Analysis (LTEA) Assay for Peroxisomal acyl-coenzyme A oxidase 1 (ACOX1) gene using HepaRG (AID 2283467); settings: mRNA level, 48 h; actives raise or lower the signal
Procedure, shortened: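 Human HepaRG hepatic cultures, 48 h treatment with test chemicals up to 100 uM. ACOX1 expression read by qRT-PCR relative to 0.5% DMSO vehicle.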

[16] = read-out: Alkaline Phosphatase, Placental (ALPP) gene, ALPP (gene 250); test: LTEA_HepaRG_ALPP: Life Technologies and Expression Analysis (LTEA) Assay for Alkaline Phosphatase, Placental (ALPP) gene using HepaRG (AID 2283468); settings: mRNA level, 48 h; actives raise or lower the signal
Procedure, shortened: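 Expression of ALPP was quantified by qRT-PCR against three housekeeping genes in human HepaRG cultures treated for 48 h with an eight-point concentration series up to 100 uM. Activity in either direction was fitted relative to 0.5% DMSO.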

[17] = read-out: Bcl-2 (BAD) gene, BAD (gene 572); test: LTEA_HepaRG_BAD: Life Technologies and Expression Analysis (LTEA) Assay for Bcl-2 (BAD) gene using HepaRG (AID 2283469); settings: mRNA level, 48 h; actives raise or lower the signal
Procedure, shortened: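 Activity values reflect up- or down-regulation of BAD mRNA in human HepaRG hepatic cells treated 48 h in serum-free medium, with eight-point half-log dosing capped at 100 uM and 0.5% DMSO vehicle.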

[18] = read-out: Bcl-2 (BAX) gene, BAX (gene 581); test: LTEA_HepaRG_BAX: Life Technologies and Expression Analysis (LTEA) Assay for Bcl-2 (BAX) gene using HepaRG (AID 2283470); settings: mRNA level, 48 h; actives raise or lower the signal
Procedure, shortened: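 qRT-PCR read-out of BAX mRNA, normalized to three housekeeping genes, after 48 h chemical exposure of human HepaRG cells in serum-free induction medium; eight-point half-log series, top 100 uM, 0.5% DMSO vehicle; bidirectional fit versus DMSO.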

[19] = read-out: adenosine kinase (ADK) gene, ADK (gene 132); test: LTEA_HepaRG_ADK: Life Technologies and Expression Analysis (LTEA) Assay for adenosine kinase (ADK) gene using HepaRG (AID 2283471); settings: mRNA level, 48 h; actives raise or lower the signal
Procedure, shortened: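 HepaRG (human liver), 48 h chemical exposure, 8-pt half-log series, top 100 uM, 0.5% DMSO vehicle. Readout: ADK mRNA by qRT-PCR vs housekeeping genes; bidirectional curve fit relative to DMSO baseline.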

[20] = CEETOX_H295R_TESTO: CeeTox H295R High-throughput Steroidogenesis Assay for Testosterone (TESTO) (AID 2283457); settings: actives raise or lower the signal
Procedure, shortened: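 Testosterone synthesis is assessed in human adrenocortical H295R cells after 48 h of chemical exposure, using HPLC-MS/MS of extracted medium. Activity is fitted in both directions against DMSO control.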

Measured: AC50

Sequence of Broad substrate specificity ATP-binding cassette transporter ABCG2 (Homo sapiens) (Q9UNQ0 whole entry, looked up): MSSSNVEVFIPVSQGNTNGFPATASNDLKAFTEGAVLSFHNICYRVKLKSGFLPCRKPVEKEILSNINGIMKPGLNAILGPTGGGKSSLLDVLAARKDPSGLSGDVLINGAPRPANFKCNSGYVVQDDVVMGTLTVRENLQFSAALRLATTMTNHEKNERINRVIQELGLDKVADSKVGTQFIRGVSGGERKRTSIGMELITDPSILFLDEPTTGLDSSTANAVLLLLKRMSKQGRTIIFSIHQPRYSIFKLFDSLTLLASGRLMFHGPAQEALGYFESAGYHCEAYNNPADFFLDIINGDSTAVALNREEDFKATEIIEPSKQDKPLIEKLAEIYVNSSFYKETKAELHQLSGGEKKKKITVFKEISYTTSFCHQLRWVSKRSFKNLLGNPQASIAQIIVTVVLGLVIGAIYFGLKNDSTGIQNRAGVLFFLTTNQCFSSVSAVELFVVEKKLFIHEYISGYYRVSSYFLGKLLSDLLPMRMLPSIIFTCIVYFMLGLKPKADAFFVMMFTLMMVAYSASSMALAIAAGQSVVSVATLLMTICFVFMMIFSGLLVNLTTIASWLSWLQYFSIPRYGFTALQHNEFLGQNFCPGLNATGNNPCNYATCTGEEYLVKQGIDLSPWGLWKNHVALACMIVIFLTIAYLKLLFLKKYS

CCCCCCCCOC(=O)c1cc(O)c(O)c(O)c1
active: [3] 50 µM | [16] 11.5 µM
not listed: [20]
inactive: all other assays above

c1ccc2ccccc2c1
not listed: [20]
inactive: all other assays above

CCCCCCCCN(C)CCCCCCCC
inactive: all assays above

Cc1occc1C(=O)Nc1ccc(C(=O)N2CCC(F)(F)/C(=C\C(=O)N3CCC(N4CCCCC4)CC3)c3ccccc32)cc1
active: [1] 31.2 µM | [2] 44 µM | [3] 16.8 µM | [4] 31.2 µM | [10] 47 µM | [11] 44.5 µM | [14] 53.2 µM | [15] 31.2 µM | [16] 46.7 µM
not listed: [20]
inactive: all other assays above

CC(C)(c1cc(Br)c(O)c(Br)c1)c1cc(Br)c(O)c(Br)c1
active: [4] 71.8 µM | [7] 89.2 µM | [9] 74.5 µM | [11] 9.94 µM | [15] 89.1 µM | [18] 22.6 µM | [19] 92.5 µM
not listed: [20]
inactive: all other assays above

O=C(Nc1ccc(Cl)cc1)Nc1ccc(Cl)c(Cl)c1
active: [1] 16.6 µM | [2] 22.9 µM | [3] 27.7 µM | [5] 18.6 µM | [6] 21.7 µM | [7] 11.8 µM | [8] 18.9 µM | [11] 15 µM | [13] 12.4 µM | [14] 17.5 µM | [15] 18.5 µM | [16] 19.6 µM | [18] 29.2 µM | [19] 22.6 µM
inactive: [4] | [20] | [10] | [12] | [17]
